Screening results from PubChem.
In the library only some 3.5% were active in any assay of this set; here they are far more common.
Mtb UGM inh: M. tuberculosis UGM enzyme inhibitors, primary screen, biochemical, fluorescence polarization, single point | purified UGM, fluorescence polarization probe displacement | 320,000 tested, 0.06% active | inhibition, % at 10 µM; in the data active = inhibition above about 10%, passing the limit was not always enough
Target sequence (P9WIQ1 whole entry, looked up): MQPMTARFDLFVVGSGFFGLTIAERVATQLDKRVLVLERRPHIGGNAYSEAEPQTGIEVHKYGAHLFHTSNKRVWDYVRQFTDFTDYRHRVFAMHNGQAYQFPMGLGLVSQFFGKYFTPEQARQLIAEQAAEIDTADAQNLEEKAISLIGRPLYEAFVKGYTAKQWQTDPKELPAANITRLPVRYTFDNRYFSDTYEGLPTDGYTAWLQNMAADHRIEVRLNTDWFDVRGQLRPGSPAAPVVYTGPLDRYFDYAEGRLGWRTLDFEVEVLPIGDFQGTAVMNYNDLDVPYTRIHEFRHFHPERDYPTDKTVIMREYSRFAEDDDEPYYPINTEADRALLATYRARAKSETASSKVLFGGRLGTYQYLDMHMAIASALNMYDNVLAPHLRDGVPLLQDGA
Mtb FBA inh: Mtb FBA enzyme inhibitors, primary screen, biochemical, fluorescence, strain H37Rv; Fructose-bisphosphate aldolase (Mycobacterium tuberculosis (strain ATCC 25618 / H37Rv)), …; purified M. tuberculosis FBA, fluorescence read-out; inhibition, % at 1 µM; 360,000 tested, 2.3% active; AID 588726, 2011; in the data active = inhibition above about 27%
GDH-TPI counter: GDH-TPI coupling enzyme inhibitors, primary screen, artefact control for M. tuberculosis FBA inhibitor project, biochemical, absorbance, full deck | inhibition, % at 4.8 µM | GDH-TPI coupled enzyme counterscreen, NADH absorbance | 360,000 tested, 1.2% active; in the data active = inhibition above about 30%
Rv3671c protease: Rv3671c serine protease inhibitors, primary screen, biochemical, fluorescence polarization, M. tuberculosis H37Rv; P9WHR9; inhibition, % at 5.96 µM; 320,000 tested, 0.048% active; AID 2606, 2010; in the data active = inhibition above about 38%;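 note: extracellular domain of Rv3671c used as enzyme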
Mtb bLac sens: beta-lactam sensitization of Mtb H37Rv, H37Rv | inhibition, % at 25 µM | M. tuberculosis H37Rv growth with meropenem, percent inhibition | 330,000 tested, 0.27% active; call rule not given here;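 note: growth measured after seven days incubation then overnight dye step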
Numbers stand for hits; i = inactive; ? = inconclusive; nt = no result shown; + = active, no number.

SMILES | Mtb UGM inh | Mtb FBA inh | GDH-TPI counter | Rv3671c protease | Mtb bLac sens
O=C(O)c1cc(-c2cccs2)nc2cc3c(cc12)OCCO3 | i | + | i | i | i
CC(C)OC(=O)/C(=C\C=C\c1ccccc1)NC(=O)c1ccccc1 | i | i | 45.6 | i | i
O=C(NCc1ccccc1)c1ccc(Oc2ccc(C(=O)NCc3ccccc3)cc2)cc1 | i | i | i | i | i
CCOc1cc(C(=O)NC(C)CCc2ccccc2)cc(OCC)c1OCC (configuration not stated) | i | i | i | i | i
COc1ccc2nc(-c3ccccc3)cc(C(=O)N3CCC3)c2c1 | i | 149 | i | i | i
Cc1ccc(Cn2c(C3CCCN3c3nc(-c4cc(Cl)c(N)c(Cl)c4)cs3)nc3cc(Cl)c(Cl)cc32)cc1 (configuration not stated) | i | i | i | i | i
Cc1coc2cc3oc(=O)ccc3cc12 | i | i | i | i | i
COc1ccc2c(c1)c(C(=O)N/N=C/c1cn(C)c3ccccc13)c(C)n2C | i | i | 37 | i | i
O=C(Nc1ccc(C(=O)O)cc1)/C(=C\C=C\c1ccccc1)NC(=O)c1ccc(Br)cc1 | i | i | 31.1 | i | i
O=C(c1coc(=O)c(Br)c1)N1CCCc2ccccc21 | i | 141.3 | i | i | i
O=C(Nc1nc2ccc(S(=O)(=O)N3CCCC3)cc2s1)c1ccco1 | i | i | 39.0 | i | i
COc1ccc(/C=N/NC(=O)c2cc(-c3cccn3C)n[nH]2)cc1OC | i | i | i | i | i
Cc1ccc2nc(-c3ccc(NC(=O)C(C)Sc4nncs4)cc3)sc2c1 (configuration not stated) | i | i | 33.8 | i | i
Cc1nn(C)cc1/C=C/C(=O)c1ccccc1 | i | i | 36 | i | nt
CCCS(=O)(=O)N1CCN(Cc2ccc3c(c2)c2ccccc2n3CC)CC1 | i | i | i | i | i
CCCc1nc2oc3c(NCC4CCCO4)ncnc3c2c2c1COC(C)(C)C2 (configuration not stated) | i | i | i | i | i
COc1cccc(C(=O)NNC(=O)C(=O)Nc2cccc3ccccc23)c1 | i | i | i | i | i
COC(=O)C1(CCSC)NC(c2ccc(O)cc2)C2C(=O)N(c3ccc(F)cc3)C(=O)C21 (configuration not stated) | i | 114 | i | i | i
COc1cc(/C=N/NC(=O)c2cccc(S(=O)(=O)N3CCOCC3)c2)cc(OC)c1O | i | i | i | i | i
Cc1cc(Oc2ccc(=O)[nH]n2)nc(Cl)n1 | i | i | i | i | i
Cc1noc(/C=C/N(C)C)c1S(=O)(=O)N1CCCC(C(=O)NCCC2=CCCCC2)C1 (configuration not stated) | i | i | 46.1 | i | i
CCCc1cc(=O)oc2c3c(cc(OCC(=O)NCCN4CCOCC4)c12)OC(C)(C)CC3 | i | 180.2 | i | i | i
COc1ccc(CNc2oc(-c3cccc4ccccc34)nc2P(=O)(OC)OC)cc1 | i | + | i | i | i
COc1ccc(/C=C/C(=O)Nc2ccc(S(=O)(=O)Nc3onc(C)c3C)cc2)cc1OC | i | i | 37.0 | i | i
COc1cccc(OC)c1C(=O)Nc1nnc(-c2cccs2)s1 | i | i | i | i | i
SMILES | Mtb UGM inh | Mtb FBA inh | GDH-TPI counter | Rv3671c protease | Mtb bLac sens
Cc1cc2nc3c(=O)[nH]c(=S)[nH]c3nc2cc1NC(=O)C(F)(F)F | 18.8 | i | i | i | i
CC(C)OCCCNC(=O)c1ccc(NC(=O)C2=CSCCO2)cc1 | i | i | i | i | i
COc1ccc(C(C[N+](=O)[O-])C2(c3ccc(OC)c(OC)c3)C(=O)c3ccccc3C2=O)cc1 (configuration not stated) | i | i | 40.7 | i | i
COc1cc2c(cc1OC)C1=NC(=O)CN1C(SCc1ccccc1C)=N2 | i | 27.3 | i | i | i
Cc1cc(C)cc(SCc2noc(C(=O)NCCN(C)C)c2C(=O)NCCN(C)C)c1 | i | i | i | i | i
Cc1csc2ncc(C(=O)N3CCCc4ccccc43)c(=O)n12 | i | i | 36.5 | i | i
Cn1c(=O)c(N)c2c3c(c(Br)ccc31)C(=O)c1ccccc1-2 | 14.7 | i | i | i | i
Cc1ccc(-c2nnc(Nc3ccc(C(=O)N(C)C)cc3)c3ccccc23)cc1S(=O)(=O)NC(C)(C)CO | i | i | 37 | i | i
CC1(C)CC2CC(C)(CN2C(=O)COC(=O)c2cc(Cl)cc(Cl)c2N)C1 (configuration not stated) | i | i | i | i | i
CCOc1ccc2oc(-c3ccccc3)c(C(=O)O)c2c1 | i | + | i | i | i
CC(=O)N1CCC(c2c[nH]c3ccccc23)CC1 | i | i | i | i | i
CN1CCC(N(C)C(=O)c2cc(-c3ccccc3Cl)nc3ccccc23)CC1 | i | i | i | i | i
COCC(=O)N1CCCC(C(=O)c2ccc3c4c(cccc24)CC3)C1 (configuration not stated) | i | i | 39.0 | i | i
CC1(C(=O)NCc2ccc3c(c2)OCO3)CCN1C(=O)CCc1ccc(Cl)cc1Cl (configuration not stated) | nt | i | i | nt | nt
Cc1cc2cc(CCNC(=O)c3ccc(S(=O)(=O)N4CCCC4)cc3)c(=O)[nH]c2cc1C | i | i | i | i | i
O=C(COC(=O)c1ccc2c(c1)S(=O)(=O)N=C1CCCCCN12)NCc1cccs1 | i | i | i | i | i
COCC(=O)N1CCC(Oc2ccc(C(=O)N(C)Cc3nccs3)cc2)CC1 | i | i | i | i | i
COCc1cc(C)n(CC(=O)Nc2ccc(Cl)cc2Cl)c(=O)c1C#N | i | 121.6 | i | i | i
COCCCN1C(=O)C(CC(=O)NCc2cccc3ccccc23)CC(C(=O)N(C(C)C)C(C)C)=C1C (configuration not stated) | nt | i | nt | nt | nt
COc1cc(C=NNC(=O)C(=O)Nc2cccc(Cl)c2)cc(OC)c1O | nt | i | 38.9 | nt | nt
Cc1ccc2nc(NC(=O)CN3CCN(c4ccccn4)CC3)sc2c1 | i | i | i | i | i
O=[N+]([O-])c1ccc(NS(=O)(=O)c2ccc(Cl)c(Cl)c2)cc1 | nt | i | nt | nt | nt
CNC(=O)Nc1ccccc1C(=O)Nc1ccccc1 | i | i | i | i | i
COc1cc(C=NCc2ccccc2)ccc1O | nt | i | 42 | nt | nt
O=C(N/N=C\c1ccc(Sc2ccccn2)o1)c1cccc(Br)c1 | i | i | 32 | i | i
SMILES | Mtb UGM inh | Mtb FBA inh | GDH-TPI counter | Rv3671c protease | Mtb bLac sens
CCCS(=O)(=O)NC(=O)C1(C)CCCN(C(=O)c2nc3ccccc3s2)C1 (configuration not stated) | nt | i | i | nt | nt
CCOC(=O)C1Nc2ccccc2C2c3ccccc3CC12 (configuration not stated) | i | 33.4 | i | i | i
O=C(Nc1cccc(-c2cn3cccnc3n2)c1)c1ccc(Br)o1 | i | + | i | i | ?
CC(=O)Nn1cnc2c(c1=O)C1(CCCCC1)Cc1ccccc1-2 | i | i | i | i | i
CC1CCCCN1C(=O)COc1ccc2ccc(=O)oc2c1 (configuration not stated) | i | i | i | i | i
O=C(Cn1cc([N+](=O)[O-])cn1)NC1CCCCCC1 | i | i | i | i | i
COC(=O)CNC(=O)c1ccc(=O)oc1 | i | i | 63 | i | i
Cc1ccc(Cl)cc1NC(=O)CCCN1C(=O)c2cccnc2C1=O | i | i | i | i | i
Cc1ccc(-c2cc(C(=O)N(C)CC(=O)Nc3ccccc3Br)c3ccccc3n2)o1 | i | 120 | i | i | i
